According to the supplement of paper PMC6555819:

Columns and labels:
Assay in all cases: PBM binding z-score (relative to random genomic background probes); higher = stronger binding; sequences stand for … in GC…GCGATTGACAGCGTAGAATGAAGG
[1] = test system: FXR:RXRa (NR concentration 270 nM, RXRa partner concentration 90 nM)
In short: (§1)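 Ligand-free nuclear receptor dimers were applied to custom Agilent 4×180K protein-binding microarrays whose double-stranded probes carried direct-repeat seeds, single-nucleotide variants, half-site ablations and random human genomic background sequences in 34-nt variable regions. Incubation lasted 1 h. Binding z-scores were computed against the random background probes from regression-normalized fluorescence.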

[2] = test system: LXRa:RXRa (NR concentration 270 nM, RXRa partner concentration 90 nM)
In short: as §1

[3] = test system: LXRa homodimer (NR concentration 270 nM)
In short: as §1

[4] = test system: LXRb:RXRa (NR concentration 270 nM, RXRa partner concentration 90 nM)
In short: as §1

[5] = test system: LXRb homodimer (NR concentration 270 nM)
In short: as §1

[6] = test system: PPARa:RXRa (NR concentration 270 nM, RXRa partner concentration 90 nM)
In short: as §1

[7] = test system: PPARg:RXRa (NR concentration 180 nM, RXRa partner concentration 90 nM)
In short: as §1

[8] = test system: PPARg:RXRa 270nM:90nM, anti-RXR (NR concentration 270 nM, RXRa partner concentration 90 nM)
In short: as §1

[9] = test system: PPARg:RXRa 30nM:10nM, anti-RXR (NR concentration 30 nM, RXRa partner concentration 10 nM)
In short: as §1

[10] = test system: PPARg:RXRa 90nM:30nM, anti-RXR (NR concentration 90 nM, RXRa partner concentration 30 nM)
In short: as §1

[11] = test system: PPARg:RXRa DBDmut IVT, anti-RXR (DBD mutation: RXRa K156A/R161A, NR concentration 270 nM, RXRa partner concentration 90 nM)
In short: as §1

[12] = test system: PPARg:RXRa IVT, anti-PPARg (NR concentration 270 nM, RXRa partner concentration 90 nM)
In short: as §1

[13] = test system: PPARg DBDmut:RXRa IVT, anti-PPARg (DBD mutation: PPARg1 K132A/R137A, NR concentration 270 nM, RXRa partner concentration 90 nM)
In short: as §1

[14] = test system: PPARg DBDmut IVT, anti-PPARg (DBD mutation: PPARg1 K132A/R137A, NR concentration 270 nM)
In short: as §1

[15] = test system: PPARg homodimer (NR concentration 180 nM)
In short: as §1

[16] = test system: PXR:RXRa (NR concentration 270 nM, RXRa partner concentration 90 nM)
In short: as §1

[17] = test system: PXR homodimer (NR concentration 270 nM)
In short: as §1

[18] = test system: RARa:RXR (NR concentration 270 nM, RXRa partner concentration 90 nM)
In short: as §1

[19] = test system: RARa homodimer (NR concentration 270 nM)
In short: as §1

[20] = test system: RARb:RXRa (NR concentration 270 nM, RXRa partner concentration 90 nM)
In short: as §1

Sequence	PBM binding z-score [1]	PBM binding z-score [2]	PBM binding z-score [3]	PBM binding z-score [4]	PBM binding z-score [5]	PBM binding z-score [6]	PBM binding z-score [7]	PBM binding z-score [8]	PBM binding z-score [9]	PBM binding z-score [10]	PBM binding z-score [11]	PBM binding z-score [12]	PBM binding z-score [13]	PBM binding z-score [14]	PBM binding z-score [15]	PBM binding z-score [16]	PBM binding z-score [17]	PBM binding z-score [18]	PBM binding z-score [19]	PBM binding z-score [20]
CCTACTGGGCCATCAGGTCATTGACATCAACGTT	2.17	1.67	1.29	2.01	-0.379	2.7	3.12	3.54	1.46	2.55	4.78	5.02	0.0284	0.33	1.3	1.67	0.415	2.15	0.278	2.09
TCTTGTAGATCAAGCAGGTTAAGATAGCCTGAGT	0.371	0.507	-0.257	0.188	-0.36	0.829	-0.193	1.27	2.75	2.18	1.74	0.733	0.115	0.351	0.386	0.406	-0.159	0.668	-0.0619	0.309
CAAACTAGGTCAAGATGTCAAAGTCCGCTTCCCG	3.9	3.18	0.475	2.4	0.306	4.98	8.33	7.27	4.86	7.04	8.4	8.48	2.81	1.01	2.29	1.86	-0.0603	3.02	0.666	4.12
ACAGACAGGTGAGTGAAGGTAACTCGGCTGGACG	0.29	0.0989	-0.627	-0.781	-0.86	-0.0904	0.606	0.0767	-0.28	-0.126	0.175	0.33	-0.433	-0.413	0.0145	-0.486	-0.431	-0.0751	-0.294	0.411
ACTAGTTGGTCAGCTGAGGTCAAACACAATTCGG	3.81	4.24	4.08	4.26	1	4.22	1.65	2.34	0.396	1.55	1.45	2.49	0.694	0.579	3.02	6.03	3.32	5.18	2.07	3.62
CATATTAGTTGACCATAAGGGCAACCGAAGCTCG	1.05	0.784	0.591	0.601	0.928	0.55	0.779	0.866	0.713	0.78	0.59	1.02	1.7	1.43	1.42	0.825	0.678	1.19	1.93	1.8
ATCGAAAGGTCGGCGAGGTGAGTATACACCGTTT	3.23	2.52	-0.167	1.9	0.199	3.76	1.57	2.25	0.34	1.11	-0.166	1.39	0.74	0.0118	0.989	2.25	-0.157	2.77	-0.0319	3.5
AGAACGAGGGCACGCTGAGCTGATAGCAGAGTAG	0.647	0.277	-0.751	-0.0518	-0.909	1.98	1.91	1.81	0.448	0.908	4.56	3.89	0.483	-0.228	0.179	-0.0742	-0.541	0.485	-0.937	2.39
TCGATTAGTTGAAGGGCAACCGACGAGTCCGTTT	0.259	0.194	-0.152	0.106	-0.503	0.295	-0.114	1.19	2.74	1.85	1.72	0.195	0.000817	0.136	-0.0561	0.157	0.0884	0.128	0.353	1.2
TTACCAAGGTGAGCCGAGGTCGTTGATCCAACTC	2.53	1.33	-0.48	1.11	-1.11	2.19	0.623	1.32	-0.155	0.541	1.46	2.45	0.0524	0.067	-0.0527	4.95	0.39	1.95	-0.75	1.99
ATCGACAGGTCGAGGTGAGTATAGAGAAAGGGAA	0.437	0.548	-0.71	0.0707	-0.444	1.51	0.748	0.211	0.16	0.281	-0.576	0.778	-0.0493	-0.0748	0.551	0.0775	0.0221	0.649	0.423	1.69
CGTCCAAGGTTATAGGAGGTCAGTGAAGACAGAT	3.51	7.81	5.37	6.47	0.402	3.39	1.35	1.77	0.207	0.943	1.11	2.3	0.293	0.256	3.21	5.24	1.46	3.66	0.744	3.48
GCTGCTGGGTCAGGTTGGTCAGCTAACGGGTACG	0.641	0.222	-0.341	0.236	-0.403	1.32	0.104	0.429	-0.561	0.0436	1.8	1.47	-0.97	-0.347	0.551	0.0327	-0.0848	0.539	-0.315	2.84
CCTCGGAGCACAGAAGGTCAGAGCTGTCCGCTTT	1.68	2.17	0.231	1.21	-0.905	1.97	-0.336	0.536	-1.06	-0.433	0.355	-0.108	-1.25	-1.67	1.34	1.87	0.017	2.1	-0.245	2.62
